{"source": "PubChem BioAssay (NCI)", "note": "Values joined by “and” are separate entries in the source; they are usually repeats but may differ in a detail not shown here. Equal entries are not always repeated. About 83,000 compounds went through this panel and 20% of them were active in at least one assay; those are over-represented in the sample as a whole.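 Activity criterion: percent growth below 10, measured after cells in 96-well plates were exposed to a single compound concentration for 48 hours.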 Unmarked numbers belong to inactive results. Active and inactive are the calls of the source."}
{"test_system": "MDA-MB-468 breast", "experiment": "NCI-60 one-dose screen, 48 h (100 = growth as untreated, 0 = no growth, -100 = all killed)", "settings": "10 µM unless noted"}
{"smiles": "O=C1C2C3C=CC(O3)C2C(=O)N1Nc1ccccc1", "note": "(stereo not given)", "growth": "105%"}
{"smiles": "C#Cc1nc(C2=C(C)C(=O)/C(=N/OC(C)=O)C2)cs1", "growth": "69.9%"}
{"smiles": "O=C(/C=C/c1c(Cl)nc2sccn12)c1ccc(F)c(F)c1", "growth": "35.4%"}
{"smiles": "CCNCCCn1c2c(c3cc(OC)c(OC)cc3c1=O)C(=O)c1cc(OC)cnc1-2", "growth": "5.95% (active)"}
{"smiles": "CN(C)c1ccc2cc3c(cc2c1)Oc1ccccc1N3.[Cl][Zn][Cl]", "growth": "-10.4% (active)"}
{"smiles": "CCCCCCCCCCCCCCC(C(=O)OCC)C(=O)OCC", "growth": "95.9%"}
{"smiles": "COc1ccc2c(c1)/C(=C1/S/C(=N/c3nnc(C)s3)NC1=O)C(=O)N2Cc1ccc(Br)cc1", "growth": "25.8%"}
{"smiles": "COC(OC)c1ccccc1", "growth": "107%"}
{"smiles": "O=C1OC(c2ccc(Cl)c(Cl)c2)=C/C1=C/c1cccc([N+](=O)[O-])c1", "growth": "92.3%"}
{"smiles": "C[C@]12CCc3c(ccc4cc(O)ccc34)[C@@H]1CC[C@H]2O", "growth": "81.3%"}
{"smiles": "O=C(Nc1ccc(-n2cc(-c3ccncc3)c(-c3ccc(Cl)c(O)c3)n2)cc1)N1CCOCC1", "growth": "112%"}
{"smiles": "S=c1c2ncccc2c(-c2ccccn2)nn1Cc1ccccn1", "growth": "111%"}
{"smiles": "CCCCS(=O)(=O)Oc1ccc(-c2nc(C)c(C(=O)OCC)s2)cc1C=O", "growth": "52.1%"}
{"smiles": "O=C(NC(=S)Nc1ccc(-c2nc3ccccc3[nH]2)cc1)c1ccc2ccccc2c1", "growth": "13.6%"}
{"smiles": "Nc1nc(N)c(-c2ccc(Cl)cc2)c(/C=C/c2ccc([N+](=O)[O-])cc2)n1", "growth": "64.7%"}
{"smiles": "O=C(N/N=c1/ccoc2cccnc12)N1CCN(c2ncccn2)CC1", "growth": "2.98% (active)"}
{"smiles": "CSc1n(Cc2ccc3ccccc3c2)c(C)c[n+]1Cc1ccc2ccccc2c1", "growth": "-47.5% (active)"}
{"smiles": "Nc1nc(N)c(NC(=O)CNc2ccc(C(=O)O)cc2)c(N)n1", "growth": "98.6%"}
{"smiles": "COc1ccc(/C=C/C(=C/c2c(O)[nH]c3cc(Br)ccc23)N=O)cc1", "growth": "114%"}
{"smiles": "Nc1n[nH]c2cccc(C#Cc3cccc(NC(=O)c4cc(F)cc(C(F)(F)F)c4)c3)c12", "growth": "92.2%"}
{"smiles": "CCN1CCN(c2cc(C(=O)Nc3nc(-c4cc(OC)c(OC)c(OC)c4)cs3)cc(C(F)(F)F)c2)CC1", "growth": "84.8%"}
{"smiles": "CCOC(=O)C(CCCCC(NC(C)=O)(C(=O)OCC)C(=O)OCC)(NC(C)=O)C(=O)OCC", "growth": "107%"}
{"smiles": "CNC(=O)c1[nH]cc(-c2ccccc2)c1-c1cc(OC)c2c(c1OC)OCO2", "growth": "100%"}
{"smiles": "CC1(C)CC(=O)C2=C(C1)N(c1ccc(F)cc1F)C(N)=C(C#N)C2c1cc(Br)ccc1F", "note": "(stereo not given)", "growth": "92.9%"}
{"smiles": "Nc1ccc(S(=O)(=O)c2ccc(N)cc2)cc1", "growth": "97.5% and 101%"}
{"smiles": "Cc1ccc(-n2cc(/C=N/NC(=O)c3ccncc3)c(-c3ccc(S(C)(=O)=O)cc3)n2)cc1", "growth": "100%"}
{"smiles": "CCSc1ccc([C@@H]2[C@@H](N)C(=O)N2c2cc(OC)c(OC)c(OC)c2)cc1", "growth": "17%"}
{"smiles": "CC(C)(C)[Si](C)(C)OC1[C@@H](COC(N)=O)O[C@@H](n2cnc3c(N)ncnc32)[C@H]1O[Si](C)(C)C(C)(C)C", "note": "(stereo not given in full)", "growth": "97.2%"}
{"smiles": "CCC(=C(c1ccc(OCCN2CCCCCC2)cc1)c1ccc(OCCN2CCCCCC2)cc1)c1ccc(Cl)cc1", "growth": "-83.3% (active)"}
{"smiles": "CC/C(=N/NC(N)=O)c1ccccc1", "growth": "103%"}
{"smiles": "COc1ccc(-c2ncnc3c2ncn3CC#CCCl)cc1", "growth": "20.8%"}
{"smiles": "COC(=O)c1[nH]cnc1/N=N/N(C)CCO", "growth": "87.2%"}
{"smiles": "CCn1nc(-c2ccccn2)c2cccnc2c1=S", "growth": "48.8%"}
{"smiles": "COC(=O)CC[C@@H](C)[C@H]1CC[C@H]2[C@@H]3CC[C@@H]4C[C@H](O)CC[C@]4(C)[C@H]3C[C@H](O)[C@]12C", "growth": "103%"}
{"smiles": "COc1ccc(/C=N/N=C(/c2ccccc2)c2ccc3nc(-c4ccc(Cl)cc4)[nH]c3c2)cc1", "growth": "70%"}
{"smiles": "C=C1C(=O)O[C@H]2[C@H]1CC/C(COC(=O)NCc1ccc(Cn3c(=O)sn(CCCC)c3=O)cc1)=C\\CC[C@@]1(C)O[C@@H]21", "growth": "12.2%"}
{"smiles": "CC/C(C)=C(\\C)C(=O)O", "growth": "106%"}
{"smiles": "CCOC(=O)c1cnn(CC(O)CC)c1NC(=O)NCc1ccccc1C(F)(F)F", "note": "(stereo not given)", "growth": "106%"}
{"smiles": "O=C(NC1CC1)c1cc2n(n1)CC(c1ccccc1)N2", "note": "(stereo not given)", "growth": "98.5%"}
{"smiles": "CN(C)c1ccc(/C=N/Nc2nc(N/N=C/c3ccc(N(C)C)cc3)nc(N3CCCCC3)n2)cc1", "growth": "36.3%"}
